# In the supplement of paper PMC6555819:
# Columns and labels:
# Assay in all cases: PBM binding z-score (relative to random genomic background probes); higher = stronger binding; sequences stand for … in GC…GCGATTGACAGCGTAGAATGAAGG
# [1] = test system: FXR:RXRa (NR concentration 270 nM, RXRa partner concentration 90 nM)
# In short: (§1)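 On custom Agilent 4×180K arrays, double-stranded probes with 34-nt variable regions carried direct-repeat seeds, single-nucleotide variants, half-site ablations or random human genomic background. Ligand-free nuclear receptor dimers were applied for 1 h, and binding was read with antibodies against each partner (one per run). Binding z-scores come from regression-normalized fluorescence, with the random background probes as reference.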
# [2] = test system: LXRa:RXRa (NR concentration 270 nM, RXRa partner concentration 90 nM)
# In short: as §1
# [3] = test system: LXRa homodimer (NR concentration 270 nM)
# In short: as §1
# [4] = test system: LXRb:RXRa (NR concentration 270 nM, RXRa partner concentration 90 nM)
# In short: as §1
# [5] = test system: LXRb homodimer (NR concentration 270 nM)
# In short: as §1
# [6] = test system: PPARa:RXRa (NR concentration 270 nM, RXRa partner concentration 90 nM)
# In short: as §1
# [7] = test system: PPARg:RXRa (NR concentration 180 nM, RXRa partner concentration 90 nM)
# In short: as §1
# [8] = test system: PPARg:RXRa 270nM:90nM, anti-RXR (NR concentration 270 nM, RXRa partner concentration 90 nM)
# In short: as §1
# [9] = test system: PPARg:RXRa 30nM:10nM, anti-RXR (NR concentration 30 nM, RXRa partner concentration 10 nM)
# In short: as §1
# [10] = test system: PPARg:RXRa 90nM:30nM, anti-RXR (NR concentration 90 nM, RXRa partner concentration 30 nM)
# In short: as §1
Sequence,PBM binding z-score [1],PBM binding z-score [2],PBM binding z-score [3],PBM binding z-score [4],PBM binding z-score [5],PBM binding z-score [6],PBM binding z-score [7],PBM binding z-score [8],PBM binding z-score [9],PBM binding z-score [10]
CCTTACGGGTAAAGGTTATAGCACGGGTGGTACG,1.2,1.69,0.37,1.19,-0.173,3.02,2.95,4.67,2.06,3.73
CCTATTAGTTGACCATAAGGGCAACTGAAGCTCG,1.03,0.424,0.44,0.496,0.545,0.479,0.379,0.673,0.177,0.597
GCGACTGGGGCTTCAGCAGGTTACCATAACTTAA,-0.296,-0.21,-0.373,0.63,-0.572,0.478,-0.166,-0.624,-0.435,-0.762
AGGACGAGGGCACGCTGAGTTGATAGCAGAGTAG,0.954,0.423,-0.584,0.138,-1.02,1.45,1.2,0.43,-0.0581,0.384
CCTTACGGGTCACTCCAGGTTATAGCATCGGAGT,4.9,7.65,1.97,5.36,0.226,4.64,3.53,3.74,1.18,2.57
GCGACAGGGGCAAAGCAGGTTACCATAAGGTTGG,0.475,1.06,-0.402,0.691,-0.988,1.41,0.589,0.106,-0.427,-0.446
CCTACTGGGCCATCAGGACATTGATATCAACGTT,0.247,-0.3,0.171,-0.621,-0.424,0.703,1.19,1.26,0.361,0.825
ACTCCGAGGACAAAGGTCAGAGCTACGCCAGTGA,4.86,4.4,1.86,3.99,0.764,4.91,8.48,7.6,6.18,8.09
ATATGTAGGTTAGCTGGTGTCATTCAGACTAGGC,0.789,1.83,-0.106,0.765,0.392,2.74,3.47,2.8,0.962,2.2
CCGACTGGGGCATACGGTTACCATAAGCCAGCCC,-0.196,-0.252,-0.334,-0.388,-1.21,0.556,1.47,1.77,0.00419,1.13
ACTATTAGTTGAGACGAGGGCAACCGGTAGGTTG,0.623,0.318,0.134,0.06,-0.0535,0.319,0.685,-0.0601,-0.0682,0.00323
GCTTGTAGATCAAGGTTAGGAAAGACTAAGCTAA,-0.51,-0.347,-0.468,-0.37,-0.511,0.626,0.0578,0.548,-0.199,0.557
TCTAGTTGGTCACCGAGGTCACACACGACGGGTA,3.85,3.58,2.2,3.85,1.18,4.41,3.75,4,3.5,3.89
ATATGTAGGTTAGCGGGTCATTCAGTTTGCGCAT,2.01,2.27,0.947,2.45,0.826,4.33,6.81,5.6,3.1,5.16
AGTCACAGTTCAGGACGAGGTAACGTAAAGCACG,1.01,0.828,0.0856,0.666,-0.159,1.35,1.15,0.998,0.403,0.623
TCTCGGAGGACACGAAAGGTCAGAGGTCGACATC,3.84,4.45,3.58,4.14,0.107,4.5,3.27,4.29,3.24,3.74
GCTATTAGCTGAAAGGGCAACCGAATGATTCTCG,0.0536,0.222,-0.091,0.372,-0.619,1.19,1.15,2.72,0.859,2.07
CGTCCAAGGTCAGCAGGTAAGTGAAAGCGACGTG,5.48,3.22,-0.131,2.36,-0.25,4.3,3,3.31,0.585,2.28
TCGAGTAGGTTACCTATGGGGCATTCAGCTTTCT,0.0442,1.74,-0.775,0.927,-1.31,1.24,0.475,1.01,1.17,1.17
TCGAGTAGGTTGGTCGGGGCATTCAGCCAACATA,0.0024,-0.387,-0.443,-0.0412,-0.299,0.0379,-0.696,0.116,0.981,0.513
